Screens as filed in PubChem.
Pf growth 48h: Primary qHTS for delayed death inhibitors of the malarial parasite plastid, 48 hour incubation; P. falciparum luciferase growth in erythrocytes, 48 h; Potency, µM (series often up to 28.7 µM), inactives show at the highest dose activity change, negative = inhibition, most hits filed as inhibitors; 310,000 compounds, 5.9% hits; AID 504832, 2011; further: on the % scale 0 is the no-effect control and ±100 the full control effect
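Firefly luciferase activity from engineered P. falciparum reports growth; inhibitors lower the luminescent signal. Cultures contained 2% hematocrit erythrocytes at 0.1% final parasitemia.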
SARS PLpro yeast: qHTS of Yeast-based Assay for SARS-CoV PLP; Potency, µM (titrated, usually from 32.9 µM), for the others: at the highest dose activity, positive = growth rescue, hits mostly activators; 330,000 compounds, 0.19% hits; S. cerevisiae expressing SARS-CoV PLpro, growth rescue; calls by dose curve; further: 0% is about no effect; nearly all actives have a fitted effect of over 55% in size
AMA1 RON2 block: qHTS for Inhibitors of AMA1-RON; Towards Development of Antimalarial Drug Lead: Primary Screen; Potency, µM (highest dose often 58.2 µM), for the others: at the highest dose activity change, negative = inhibition, actives largely listed as inhibitors; 360,000 compounds, 0.2% hits; AlphaScreen AMA1-biotinylated RON2 peptide binding; AID 720542, 2013;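 further: 0% = vehicle wells and -100% = peptide control; nearly all actives have a fitted effect of over 45% in size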
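AMA1 (3D7) with his tag at 25 nM final met compounds first, then biotinylated RON2 peptide at 25 nM; detection used donor plus acceptor beads, 10 µg/mL apiece, read by AlphaScreen after 30 min at room temperature.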
Pf growth 96h: Primary qHTS for delayed death inhibitors of the malarial parasite plastid, 96 hour incubation. P. falciparum luciferase reporter growth, 96 h. Potency, µM (doses to about 28.7 µM), for the others: at the top dose activity change, negative = inhibition, usual class: inhibitors. 320,000 compounds, 6.9% hits; further: on the % scale 0 is the no-effect control and ±100 the full control effect
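Plates of compound plus infected erythrocytes (2% hematocrit, 0.05% parasitemia final) incubate 96 hours, 37 C, 5% CO2. Detection reagent added; reduced luminescence from the parasites' luciferase reporter flags inhibition.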
NS1 function inh: qHTS Assay for Inhibitors of Influenza NS1 Protein Function. Potency, µM (doses to about 46.1 µM), inactives show top-dose activity, positive = more growth. 270,000 compounds, 0.4% hits; calls by dose curve; further: actives are rising curves; nearly all actives have a fitted effect of over 50% in size
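S. cerevisiae expressing influenza A NS1, grown in glucose, washed, then diluted 1:100 into pH 6.0 -URA galactose medium with 23 nl compound. Growth recovery read as OD600; NS1-free strain serves as control.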
HCV inh: qHTS Assay for Inhibitors of Hepatitis C Virus (HCV); Huh7.5.1 HCVcc-Cre infection, luciferase reporter, 44 h; Potency, µM (top dose mostly 41.8 µM), for the others: top-dose activity change, negative = inhibition, actives largely listed as inhibitors; 340,000 compounds, 3.4% hits; AID 651820, 2012; further: on the % scale 0 is the no-effect control and ±100 the full control effect
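Reporter virus HCVcc-Cre (~0.5 moi) infects cells exposed to compound; seeding density 1,000 cells/well with 4 h settling beforehand. Luminescence, 15 sec read, taken 44 h post-infection following a 15 min RT substrate incubation.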
Numbers without * were called inactive; i = inactive; ? = inconclusive; · = no result shown; ! = not active in a repeat; [ ] = dose if it differs, or a comment. Only some compounds are listed: those with a hit (about 12% of all), similar ones and a draw of the others. Unless noted, the call rests on the fitted dose curve; in most records, active means well fitted curve in the direction sought with a large enough effect; inconclusive means small, poorly fitted or top-dose-only effect, or another doubt; inactive means no such curve, though single readings can be large; an effect the other way counts as inactive or inconclusive. Potency means the concentration at half of the fitted maximal effect.

SMILES | Pf growth 48h | SARS PLpro yeast | AMA1 RON2 block | Pf growth 96h | NS1 function inh | HCV inh
COc1ccc2nc3oc(C(=O)NC4CCN(Cc5ccccc5)CC4)cc3cc2c1 | ? | 5% | -11% | 46% | -7% | ?
COc1ccc(CNCC(O)(c2ccc(F)cc2)c2ccc(F)cc2)cc1 | 12µM* | 1% | -4% | ? | · | ?
Cc1c(C(=O)Nc2ccc(S(=O)(=O)Nc3ncccn3)cc2)oc2ccccc12 | ? | -8% | -3% | 8% | · | -11%
COCCCNC(=O)c1sc2ncnc(N3CCc4ccccc4C3)c2c1C | ? | -7% | 9% | 6.6µM* | 14% | ?
CCCCCCCCCCC[N+](C)(C)CC/C=C1/c2ccccc2Sc2ccc(Cl)cc21 | · | -3% | -8% | ? | -89% | -28%
O=C(CSc1nncs1)N1c2ccccc2Sc2ccccc21 | 13µM* | -2% | 0% | · | -5% | -17%
NC(=O)Cc1nc(-c2ccc(F)cc2)cs1 | 27% | -1% | 6% | 34% | 1% | 13%
CC(C)C(=O)NC(=S)Nc1ccccc1N1CCN(C(=O)c2ccc(Cl)cc2)CC1 | 1.5µM* | 0% | 0% | -28% | 0% | 3%
CNC(=O)CSc1nc2ccccc2c(=O)n1C1CCCCC1 | -24% | -1% | -1% | ? | -5% | 8%
Cc1ccc2sc(N(CCCN(C)C)C(=O)c3ccc(S(=O)(=O)N4CCOCC4)cc3)nc2c1C | 13µM* | -2% | -3% | ? | · | ?
O=C(NC(=S)Nc1ccc(N2CCOCC2)cc1)c1cccc(Cl)c1 | 57% | -15% | -14% | 215% | 5% | 25µM*
Cc1cc(C)cc(NC(=S)NC2CC3CCC(C2)N3Cc2ccco2)c1 (stereo not drawn) | ? | 0% | -7% | 2.3µM* | -10% | -7%
COc1ccccc1C(=O)NC(=O)Nc1c(C)cc(C)cc1C | -24% | -4% | -3% | 44% | -9% | 13µM*
O=S(=O)(c1ccc(Cl)cc1)N1CCN(C(=S)NCC2CCCO2)CC1 (stereo not drawn) | 0.93µM* | -1% | -11% | -10% | 1% | ·
COc1ccc(-c2n[nH]c(C)c2-c2ccc(Cl)cc2)c(O)c1 | 8.3µM* | -27% | 84% | 10µM* | -135% | ?
O=C(N/N=C\c1cn(-c2ccccc2)nc1-c1ccccc1)c1ccc(Br)o1 | 9.3µM* | -12% | -6% | 4.1µM* | 19% | 4µM*
CCN(Cc1ccccc1)S(=O)(=O)c1ccc(C(=O)N(CCCN(C)C)c2nc3c(C)c(C)ccc3s2)cc1 | ? | -11% | ? | ? | · | 13µM*
O=C(NCCc1ccc(O)c(O)c1)C1COc2ccccc2O1 (stereo not drawn) | ? | -3% | -5% | -68% | -3% | ?
O=C(NCc1cccnc1)[C@@H]1[C@@H](C(=O)O)[C@H]2CC[C@@H]1O2 | · | · | · | · | 9% | ·
CCOc1cc(CN2CCN(C(=O)c3cccc4ccccc34)CC2)ccc1OC | 8.3µM* | 4% | ? | ? | -17% | ?
COC(=O)c1ccc(OCc2nn[nH]n2)cc1 | 17% | -2% | -2% | 5% | -7% | 17%
CCn1c2ccc(OC)cc2c2nc3ccccc3nc21 | ? | -17% | 55% | i | -4% | 7.9µM*
Cc1c(C(=O)NC(C)c2ccccc2)c(-c2ccccc2)nn1-c1ccccc1 (stereo not drawn) | 10µM* | -11% | -1% | ? | 2% | -2%
Cc1ccc(/C=N/c2sc3c(c2C#N)CCCCC3)o1 | 22% | 3% | -5% | 104% | -13% | -22%
CN(C(=O)COC(=O)C(C)(C)Oc1ccc(Cl)cc1)c1c(N)n(Cc2ccccc2)c(=O)[nH]c1=O | -25% | 5% | -15% | -28% | · | -6%
SMILES | Pf growth 48h | SARS PLpro yeast | AMA1 RON2 block | Pf growth 96h | NS1 function inh | HCV inh
O=C(c1ccc([N+](=O)[O-])s1)N1CCN(c2ccc(C(F)(F)F)cn2)CC1 | ? | -16% | 3% | 3.3µM* | ? | ?
O=C(Nc1sc2c(c1C(=O)c1ccc(Cl)cc1)CCCC2)c1cccnc1 | ? | -11% | ? | ? | 8% | ?
CC12CCC(C(=O)Nc3cccc(Cl)c3)(C(Br)C1=O)C2(C)C (stereo not drawn) | ? | -7% | -6% | 15µM* | -43% | 29%
CN1C[C@H](CNC(=O)OCc2ccccc2)C[C@@H]2c3cccc4c3c(cn4C)C[C@H]21 | 10µM* | -19% | ? | 2.9µM*! | 5% | ?
C=CCOc1ccc(C(=O)O)cc1Cl | 54% | 0% | 27% | 13% | -90% | 14%
CC(C)CNC(=O)C(=O)Nc1ccc2c(c1)N(S(=O)(=O)c1cccs1)CCC2 | ? | -3% | -10% | 10µM* | · | ?
COC(=O)C1CCN(C(=O)CN2C(=O)NC3(CCC(C)CC3)C2=O)CC1 (stereo not drawn) | · | 5% | 24% | · | · | 8%
CCNC(=O)CN(c1ccc(Cl)cc1)S(=O)(=O)c1ccccc1 | 5% | -19% | -11% | · | -11% | -12%
O=C(C1CCCN(c2ncnc3c2nc2n3CCCCC2)C1)N1CCN(c2ccccc2)CC1 (stereo not drawn) | ? | ? | 6% | ? | -31% | ?
CN(C)CCCOC(=O)C1c2ccccc2Oc2ccccc21 | -7% | 1% | 25% | 1% | 9% | -19%
Cn1nnc(NC(=O)c2ccccc2)n1 | 32% | -14% | 11% | 13µM* | -3% | 7%
Cc1ccc(S(=O)(=O)N2CCOCC2)cc1C(=O)NCCN1C(=O)S/C(=C\c2ccccc2Cl)C1=O | -14% | -7% | -4% | ? | ? | 13µM*
O=C(Cc1c[nH]c2ccccc12)N[C@@H](Cc1c[nH]c2ccccc12)C(=O)O | 45% | -1% | -4% | 18% | -3% | 10%
Cc1ccccc1S(=O)Cc1ccc(C(=O)N2CCN(C(=O)c3ccco3)CC2)o1 (stereo not drawn) | 7% | 3% | 1% | ? | 4% | 16%
O=C(OCc1ccccc1)c1cn(-c2ccccc2)nc1-c1ccncc1 | ? | -34% | -7% | 9.3µM* | -8% | 17%
CCN(CC)CCC=C(c1cccs1)c1cccs1 | · | · | -10% | · | · | ?
CC1CCC2(CC1)NC(=O)N(NC(=O)C1CCN(C(=O)c3ccc(Cl)cc3)CC1)C2=O (stereo not drawn) | -5% | 3% | 0% | -11% | · | -7%
